Results filed as inconclusive are left out. The source made the active and inactive calls. The call rests on the fitted dose curve; in most records, active means well fitted inhibition curve with a large enough effect; inconclusive means small, poorly fitted or top-dose-only effect, or effect the other way; inactive means flat fitted curve, though single readings scatter.

This assay is described as follows: qHTS Assay Multiplex Screening to Identify Dual Action Probes in a Cell Model of Huntington: Cytoprotection (Protease relase). The settings on record: PC12 HttQ103 cells, Cytotox-Glo protease release, 40 h; series mostly up to 46.1 µM. An excerpt: NIH Chemical Genomics Center [NCGC]
NIH Molecular Libraries Probe Production centers Network [MLPCN]
Assay Submitter (PI): Wei Zheng
Huntington's disease is a neurodegenerative disorder caused by a trinucleotide repeat expansion in Exon 1 of the Huntingtin gene. The CAG trinucleotide encodes glutamine and polyglutamine expansions cause cell death in selective areas of the brain. Huntington polyglutamine repeats have the tendency to form aggregates which are observable in later stages of the disease. The exact nature of the aggregates, whether toxic, protective, or insignificant, is unclear.
A stable PC12 cell line containing a gene fusion of Exon 1 of the Huntingtin gene linked to GFP under the control of the inducible ecdysone promoter were used as the cell-based model of Huntington Disease for high throughput screening. Exon 1 of the Huntingtin gene contained an expansion of 103 polyglutamines (Q103) which, when expressed, caused cell death and distinct, bright GFP aggregates. The amount of cell death and the size and intensity of GFP aggregates increased over time and induction level. In the primary screen, cell death were quantified with a measurement of ATP content in the cells. A maximal 40-50% of cell death was observed when the Huntington gene was induced in this cell line.
We optimized this assay in a homogeneous 1536 well format. A quantitative high throughput screen (qHTS) was conducted on the PC12 cells which were induced to express the toxic fusion construct. Small molecules which prevented cell death were considered hits, and were further studied. The present assay is an alternate assay for cytoprotection using Promega's Cytotox-Glo reagent.
PC12 cells stably containing a construct with an ecdysone inducible promoter expressing GFP fused to the exon 1 of HTTQ103 (Huntington protein which containing a 103 ployglutamine expansion) were used.
NCGC Assay Protocol Summary:
Sequence, Parameter, Description
1, Reagent, 5 uL 1500 cells/well 1536 TC treated White clear bottom plate
2, Compound, 23 nL Tebufenozide inducer (100 nM final) to all columns
3, Compound, 23 nL 40 uM to 0.5 nM Libraries
5, Reagent, 2 ul Promega's Cytotox-Glo assay reagent
6, Detector, 4 sec integration with a Viewlux Luminescent
Media consisted of phenol red free DMEM + 5% equine serum (Hyclone # SH30072.03 ), 5% supplemented Bovine Calf Serum (Hyclone # SH30074.03 ), 1x pen/strep, no G418
On the technique in general: Quantitative high-throughput screening tests each substance at several concentrations.
Regarding `COC(=O)c1ccc(NC(=O)CN2C(=O)CSC2=O)cc1`, the Potency entry was “inactive”.
On to `N#Cc1ccsc1NC(=O)CSc1ncnc2ccccc12`, for which the Potency result is “inactive”.
Regarding `Cc1nnc(C)n1/N=C/c1cc(Br)cc(Br)c1O`, the Potency entry was “inactive”.
For `Cc1cccc(OCc2nc(C)cc(=O)[nH]2)c1`, the Potency is 10 µM (active).
`Cn1nnnc1Sc1ncnc2scc(-c3ccc([N+](=O)[O-])cc3)c12`: the Potency is 8.91 µM (active).
With `Cn1c(C(=O)N2CCN(c3ccc(Cl)cc3)CC2)cc2c(=O)[nH]c3ccccc3c21`, the Potency entry is “inactive”.
Turning to `COC(=O)C(O)(CC(=O)Nc1ccc(OC(F)(F)F)cc1)C(F)(F)F` (stereo not given), the Potency result is “inactive”.
Then `COc1ccc(C)cc1NC(=O)C(Sc1nnnn1C)c1ccccc1` (stereo not given), with “inactive”.
As to `CC(=O)OCC1=C(C(=O)O)N2C(=O)[C@@H](NC(=O)Cc3cccs3)[C@H]2SC1`, the Potency result is “inactive”.
Regarding `O=C(Nc1nc(-c2ccc(-c3ccccc3)cc2)cs1)C1CCCO1` (stereo not given), the Potency was 11.2 µM (active).
For `O=C(O)CCN1C(=O)/C(=C\c2ccc(-c3nc4ccccc4s3)o2)SC1=S`, the Potency was 5.62 µM (active).
On to `COc1ccc(-c2csc3ncnc(Sc4nnnn4C)c23)cc1`, for which the Potency was 11.2 µM (active).
On to `CN1C(=O)C2(c3ccccc31)C1CCCC=C1C(C#N)=C(N)C2(C#N)C#N` (stereo not given), for which the Potency result is “inactive”.
Then `Cn1nnnc1Sc1ncnc2scc(-c3ccc[nH]3)c12`, with 8.91 µM (active); and `Cc1[nH]nc2c1C(c1cccc(O)c1)C1=C(CC(C)(C)CC1=O)N2` (stereo not given), with “inactive”.
As to `Cc1cc(C)nc(Sc2nc(C)nc3c2oc2ccccc23)n1`, the Potency result is “inactive”.
For `Cn1nnnc1Sc1ncnc2scc(-c3cccc(C#N)c3)c12`, the Potency is 10 µM (active).
Then `NCCCCCc1cnc[nH]1`, with “inactive”.
`C#CCN(C)CCCOc1ccc(Cl)cc1Cl`: the Potency result is “inactive”.
On to `O=C(O)c1cccc(COc2ccc(CO)cc2Cl)c1`, for which the Potency is 0.501 µM (active).
Regarding `Cc1ccc(-c2csc3ncnc(Sc4nnnn4C)c23)cc1`, the Potency was 14.1 µM (active).
For `O=C(N/N=C/c1ccc(O)c(O)c1)c1ccc(CSc2cccc3cccnc23)cc1`, the Potency is 8.91 µM (active).
With `CC(C(=O)O)c1ccc(N2Cc3ccccc3C2=O)cc1` (stereo not given), the Potency was 2.24 µM (active).
`COc1cccc(-c2csc3ncnc(Sc4nnnn4C)c23)c1`: the Potency was 7.08 µM (active).
On to `Cc1csc(N/N=C/c2ccc(O)c([N+](=O)[O-])c2)n1`, for which the Potency is 1.78 µM (active).
Then `Cn1nnnc1Sc1ncnc2scc(-c3ccccc3C#N)c12`, with 15.8 µM (active); and `COc1ccc(-c2[nH]ncc2-c2ccc3c(c2)OCCO3)c(O)c1`, with 15.8 µM (active); and `C[C@@H]1CNCCN1S(=O)(=O)c1cccc2cnccc12`, with “inactive”.
For `Cn1nnnc1Sc1ncnc2scc(-c3ccccc3S(C)(=O)=O)c12` the value was “inactive”; for `COC(=O)CNC(=O)C1CCN(C(=O)OCc2ccccc2)CC1`, 1.41 µM (active); for `Cc1cccc(-c2csc3ncnc(Sc4nnnn4C)c23)c1`, 14.1 µM (active).
Turning to `COc1cc2nc(N3CCN(C(=O)C4CCCO4)CC3)nc(N)c2cc1OC` (stereo not given), the Potency was 4.47 µM (active).
Then `Oc1ccc(/C=C/c2cc(O)cc(O)c2)cc1`, with 2.24 µM (active); and `Cc1ccc(-n2ncc(Br)c(Br)c2=O)cc1`, with 12.6 µM (active).
For `Cn1nnnc1Sc1ncnc2scc(-c3ccccc3[N+](=O)[O-])c12` the value was 20 µM (active); for `CCOC(=O)c1sc2nc(N3CCOCC3)c3c(c2c1N)CC(C)(C)N(C)C3`, “inactive”.
For `N#CCCn1c(Cl)nc2ccccc21` the value was “inactive”.
On to `C=CCC(=O)OCCCCCCOc1ccc(C(=O)O)cc1`, for which the Potency is 1.41 µM (active).
Then `COc1ccccc1-n1nnnc1S(=O)(=O)Cc1ccc(Cl)cc1`, with 14.1 µM (active); and `O=C(CN1CCN(c2ccccn2)CC1)NC1CCCC1`, with “inactive”.

These data come from PubChem BioAssay AID2669 (National Center for Advancing Translational Sciences (NCATS), 2010).
